Test results published in PubChem BioAssay (Tox21).
Values joined by “and” are separate entries in the source; they are usually repeats but may differ in a detail not shown here. Identical values can stand only once. Records with an inconclusive call do not appear. Entries that show only a call come without a potency. Where a structure was tested more than once in an assay, its records may differ in their call. Active and inactive are the calls of the source. Unless noted, the call rests on the fitted dose curve; in most records, active means well fitted curve in the direction sought with a large enough effect in the repeat runs; inconclusive means weak or mixed curves; inactive means no such curve, though single readings can be large; an effect the other way counts as inactive or inconclusive.

Experiments:
[1] = target: Acetylcholinesterase (Homo sapiens) (UniProt P22303); assay: Acetylcholinesterase (AChE) small molecule antagonists: colormetric cell-based qHTS assay (AID 1347395; calls by dose curve; further: nearly all actives have a fitted effect of over 30% in size; further: potency means the concentration at half of the fitted maximal effect)
Summary of the method: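 Colorimetric readout: DTNB quantifies thiocholine from acetylthiocholine hydrolysed by endogenous AChE of SH-SY5Y cells (2,000/well, plated overnight). Compound pretreatment 30 min, substrate incubation 90 min, both 37 C.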

[2] = target: Acetylcholinesterase (Homo sapiens) (UniProt P22303); assay: Acetylcholinesterase (AChE) small molecule antagonists: enzyme-based qHTS assay (AID 1347397; calls by dose curve; further: nearly all actives have a fitted effect of over 55% in size; further: potency means the concentration at half of the fitted maximal effect); settings: Potency: AChE enzyme activity inhibition
Summary of the method: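 rhAChE 50 mU/mL (dispensed) + cpd or DMSO, 30 min RT; add DTNB/acetylthiocholine cocktail, 10 min RT; colorimetric thiocholine readout. qHTS, 1536-well format.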

[3] = target: Acetylcholinesterase (Homo sapiens) (UniProt P22303); assay: Acetylcholinesterase (AChE) small molecule antagonists: fluorescence cell-based qHTS assay (AID 1347398; calls by dose curve; further: nearly all actives have a fitted effect of over 50% in size; further: potency means the concentration at half of the fitted maximal effect); settings: Potency: AChE activity
Summary of the method: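 Read-out is Thiolite Green fluorescence at Ex/Em = 490/520 nm, formed by reaction with thiocholine released when cellular AChE in SH-SY5Y cells hydrolyzes acetylthiocholine. Compounds were preincubated 30 min at 37 C before substrate.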

[4] = target: Acetylcholinesterase (Homo sapiens) (UniProt P22303); assay: Acetylcholinesterase (AChE) small molecule antagonists: enzyme-based qHTS assay with human liver microsomes (AID 1347399; calls by dose curve; further: nearly all actives have a fitted effect of over 60% in size; further: potency means the concentration at half of the fitted maximal effect); settings: Potency: qHTS inhibition
Summary of the method: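 Recombinant human AChE (50 mU/mL in the enzyme mix) and human liver microsomes (0.25 mg/mL final) were preincubated with compound and NADPH (0.25 mg/mL final) for 30 min at 37 C. Acetylthiocholine/DTNB was then added; thiocholine was read colorimetrically after 10 min at room temperature.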

[5] = target: Cytochrome P450 2D6 (Homo sapiens) (UniProt P10635); assay: Cytochrome P450 Family 2 Subfamily D Member 6 (CYP2D6) small molecule antagonists: luciferase reporter qHTS assay (AID 1671196); further: nearly all actives have a fitted effect of over 50% in size; further: potency means the concentration at half of the fitted maximal effect
Summary of the method: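 Read-out is luminescence from luciferin formed by CYP2D6 turnover of a proluciferin substrate, recorded as relative luminescence units. Reactions ran 1 h at room temperature after NADPH regeneration solution was added.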

[6] = target: Cytochrome P450 2C19 (Homo sapiens) (UniProt P33261); assay: Cytochrome P450 Family 2 Subfamily C Member 19 (CYP2C19) small molecule antagonists: luciferase reporter qHTS assay (AID 1671197); further: nearly all actives have a fitted effect of over 65% in size; further: potency means the concentration at half of the fitted maximal effect
Summary of the method: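 Compounds were tested on CYP2C19 activity via proluciferin conversion to luciferin. The 37C, 1 h reaction followed NADPH addition; detection reagent stopped it.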

[7] = target: Cytochrome P450 2C9 (Homo sapiens) (UniProt P11712); assay: Cytochrome P450 Family 2 Subfamily C Member 9 (CYP2C9) small molecule antagonists: luciferase reporter qHTS assay (AID 1671198); further: nearly all actives have a fitted effect of over 50% in size; further: potency means the concentration at half of the fitted maximal effect
Summary of the method: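 Enzyme-substrate mix preincubated with compound 10 min at room temperature; reaction started with NADPH regeneration solution, 1 h 37C. Luminescent luciferin product read after 20 min detection reagent.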

[8] = target: Cytochrome P450 1A2 (Homo sapiens) (UniProt P05177); assay: Cytochrome P450 Family 1 Subfamily A Member 2 (CYP1A2) small molecule antagonists: luciferase reporter qHTS assay (AID 1671199); further: nearly all actives have a fitted effect of over 50% in size; further: potency means the concentration at half of the fitted maximal effect
Summary of the method: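 P450-Glo CYP1A2, 1536-well qHTS: enzyme/proluciferin substrate + cpd (DMSO), 10 min RT; NADPH regen, 1 h RT; detection reagent, 20 min; luminescence, RLU.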

[9] = target: Voltage-gated inwardly rectifying potassium channel KCNH2 (Homo sapiens) (UniProt Q12809); assay: Human Ether-a-go-go-Related Gene (hERG) channel small molecule antagonists: fluorescence cell-based qHTS assay (AID 1671200)
Summary of the method: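 Thallium flux as potassium surrogate: FluxOR II dye loaded 1 h at room temperature into hERG-expressing U2OS cells, then stimulus buffer added after 10 min. Kinetic 480 nm excitation/540 nm emission read, 2 min.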

[10] = target: Cytochrome P450 3A4 (Homo sapiens) (UniProt P08684); assay: Cytochrome P450 Family 3 Subfamily A Member 4 (CYP3A4) small molecule antagonists: luciferase reporter qHTS assay (AID 1671201); further: nearly all actives have a fitted effect of over 50% in size; further: potency means the concentration at half of the fitted maximal effect
Summary of the method: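 Recombinant human CYP3A4 converts a proluciferin substrate to luciferin over 1 h at room temperature after NADPH regeneration solution is added (compound preincubated 10 min); detection reagent stops reaction, luminescence read 20 min later as relative units.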

Chain of Voltage-gated inwardly rectifying potassium channel KCNH2 (Homo sapiens) (Q12809 whole entry, looked up): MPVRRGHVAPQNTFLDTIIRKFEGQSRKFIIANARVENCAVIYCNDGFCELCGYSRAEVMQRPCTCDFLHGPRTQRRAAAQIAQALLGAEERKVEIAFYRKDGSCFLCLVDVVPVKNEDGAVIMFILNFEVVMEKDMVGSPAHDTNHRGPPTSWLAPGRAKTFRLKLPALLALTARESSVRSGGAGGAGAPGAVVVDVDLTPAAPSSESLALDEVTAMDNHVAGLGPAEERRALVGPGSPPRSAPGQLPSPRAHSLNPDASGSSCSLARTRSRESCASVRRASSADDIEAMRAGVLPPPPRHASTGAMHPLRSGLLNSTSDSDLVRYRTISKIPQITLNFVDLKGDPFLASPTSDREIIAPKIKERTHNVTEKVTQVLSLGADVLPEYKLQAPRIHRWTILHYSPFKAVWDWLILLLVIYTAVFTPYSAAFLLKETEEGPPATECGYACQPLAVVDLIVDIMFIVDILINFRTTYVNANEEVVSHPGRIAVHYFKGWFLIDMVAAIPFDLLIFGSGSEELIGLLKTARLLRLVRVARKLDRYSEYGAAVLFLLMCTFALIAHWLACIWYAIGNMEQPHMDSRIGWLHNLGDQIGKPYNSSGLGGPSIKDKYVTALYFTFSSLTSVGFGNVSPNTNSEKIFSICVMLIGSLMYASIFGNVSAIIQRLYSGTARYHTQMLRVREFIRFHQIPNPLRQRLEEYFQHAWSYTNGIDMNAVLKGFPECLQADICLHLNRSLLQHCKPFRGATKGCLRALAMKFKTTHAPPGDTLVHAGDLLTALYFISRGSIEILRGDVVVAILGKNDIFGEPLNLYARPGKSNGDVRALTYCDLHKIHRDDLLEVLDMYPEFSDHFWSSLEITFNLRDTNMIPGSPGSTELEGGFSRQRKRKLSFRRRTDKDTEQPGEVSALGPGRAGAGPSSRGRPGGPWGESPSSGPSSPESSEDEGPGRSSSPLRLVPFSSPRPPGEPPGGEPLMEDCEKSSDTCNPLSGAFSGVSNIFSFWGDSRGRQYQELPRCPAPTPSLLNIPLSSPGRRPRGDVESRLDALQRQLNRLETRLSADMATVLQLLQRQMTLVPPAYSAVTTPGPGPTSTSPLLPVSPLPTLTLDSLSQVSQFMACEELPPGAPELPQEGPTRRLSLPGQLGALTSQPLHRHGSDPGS
Chain of Cytochrome P450 1A2 (Homo sapiens) (P05177 whole entry, looked up): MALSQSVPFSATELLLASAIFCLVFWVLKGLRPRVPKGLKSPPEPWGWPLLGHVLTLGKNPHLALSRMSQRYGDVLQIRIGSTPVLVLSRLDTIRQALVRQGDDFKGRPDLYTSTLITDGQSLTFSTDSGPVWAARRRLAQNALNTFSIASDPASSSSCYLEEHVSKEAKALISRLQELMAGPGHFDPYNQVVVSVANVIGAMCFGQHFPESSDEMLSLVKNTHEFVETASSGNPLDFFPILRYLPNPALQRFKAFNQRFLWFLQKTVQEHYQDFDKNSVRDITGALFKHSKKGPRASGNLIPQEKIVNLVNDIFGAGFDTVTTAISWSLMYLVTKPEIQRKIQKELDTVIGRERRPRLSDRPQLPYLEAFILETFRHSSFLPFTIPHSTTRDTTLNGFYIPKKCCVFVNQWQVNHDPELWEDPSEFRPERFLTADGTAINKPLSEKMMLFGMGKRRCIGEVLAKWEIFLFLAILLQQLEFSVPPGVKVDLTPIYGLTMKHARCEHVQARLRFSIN
Chain of Acetylcholinesterase (Homo sapiens) (P22303 whole entry, looked up): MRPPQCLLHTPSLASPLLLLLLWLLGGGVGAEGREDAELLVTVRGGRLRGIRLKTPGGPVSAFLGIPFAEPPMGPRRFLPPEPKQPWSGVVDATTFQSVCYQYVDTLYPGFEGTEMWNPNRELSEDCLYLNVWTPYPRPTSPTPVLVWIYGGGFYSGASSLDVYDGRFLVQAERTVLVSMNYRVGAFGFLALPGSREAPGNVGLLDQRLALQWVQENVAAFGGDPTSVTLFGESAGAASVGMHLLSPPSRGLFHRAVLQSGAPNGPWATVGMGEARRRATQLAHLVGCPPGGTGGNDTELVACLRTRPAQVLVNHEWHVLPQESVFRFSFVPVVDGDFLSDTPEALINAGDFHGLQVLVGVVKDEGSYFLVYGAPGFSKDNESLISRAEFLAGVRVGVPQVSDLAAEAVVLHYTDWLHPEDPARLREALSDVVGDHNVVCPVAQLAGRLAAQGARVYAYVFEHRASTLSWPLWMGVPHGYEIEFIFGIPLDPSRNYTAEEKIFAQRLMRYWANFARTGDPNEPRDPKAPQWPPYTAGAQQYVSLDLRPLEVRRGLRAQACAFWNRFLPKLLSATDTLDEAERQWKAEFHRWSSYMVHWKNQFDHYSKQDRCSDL
Chain of Cytochrome P450 3A4 (Homo sapiens) (P08684 whole entry, looked up): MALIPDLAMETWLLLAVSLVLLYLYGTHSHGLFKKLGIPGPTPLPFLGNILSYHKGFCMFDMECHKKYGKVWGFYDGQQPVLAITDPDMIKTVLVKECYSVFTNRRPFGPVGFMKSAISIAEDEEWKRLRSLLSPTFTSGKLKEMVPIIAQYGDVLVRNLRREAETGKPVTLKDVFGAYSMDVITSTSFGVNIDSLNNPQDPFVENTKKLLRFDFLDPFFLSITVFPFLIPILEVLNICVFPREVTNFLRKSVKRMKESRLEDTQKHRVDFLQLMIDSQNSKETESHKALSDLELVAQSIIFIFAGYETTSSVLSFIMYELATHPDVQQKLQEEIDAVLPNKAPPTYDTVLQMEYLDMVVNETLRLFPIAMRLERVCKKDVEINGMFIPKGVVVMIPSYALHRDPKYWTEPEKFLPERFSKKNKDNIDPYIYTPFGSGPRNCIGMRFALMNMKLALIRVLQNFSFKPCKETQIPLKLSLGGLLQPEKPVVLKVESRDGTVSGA
Chain of Cytochrome P450 2C9 (Homo sapiens) (P11712 whole entry, looked up): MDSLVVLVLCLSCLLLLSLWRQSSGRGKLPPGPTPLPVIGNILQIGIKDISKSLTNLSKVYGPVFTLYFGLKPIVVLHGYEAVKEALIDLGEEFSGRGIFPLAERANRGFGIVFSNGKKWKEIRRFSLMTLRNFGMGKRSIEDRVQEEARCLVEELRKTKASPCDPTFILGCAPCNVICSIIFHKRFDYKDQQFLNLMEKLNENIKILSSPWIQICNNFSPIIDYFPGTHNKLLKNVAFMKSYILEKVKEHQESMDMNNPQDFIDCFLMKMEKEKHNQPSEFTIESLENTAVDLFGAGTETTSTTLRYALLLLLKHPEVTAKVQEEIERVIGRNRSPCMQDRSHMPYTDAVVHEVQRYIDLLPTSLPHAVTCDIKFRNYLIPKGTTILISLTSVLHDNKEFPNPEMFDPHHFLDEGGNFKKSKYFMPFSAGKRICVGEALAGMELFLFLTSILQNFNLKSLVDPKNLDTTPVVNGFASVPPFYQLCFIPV
Chain of Cytochrome P450 2C19 (Homo sapiens) (P33261 whole entry, looked up): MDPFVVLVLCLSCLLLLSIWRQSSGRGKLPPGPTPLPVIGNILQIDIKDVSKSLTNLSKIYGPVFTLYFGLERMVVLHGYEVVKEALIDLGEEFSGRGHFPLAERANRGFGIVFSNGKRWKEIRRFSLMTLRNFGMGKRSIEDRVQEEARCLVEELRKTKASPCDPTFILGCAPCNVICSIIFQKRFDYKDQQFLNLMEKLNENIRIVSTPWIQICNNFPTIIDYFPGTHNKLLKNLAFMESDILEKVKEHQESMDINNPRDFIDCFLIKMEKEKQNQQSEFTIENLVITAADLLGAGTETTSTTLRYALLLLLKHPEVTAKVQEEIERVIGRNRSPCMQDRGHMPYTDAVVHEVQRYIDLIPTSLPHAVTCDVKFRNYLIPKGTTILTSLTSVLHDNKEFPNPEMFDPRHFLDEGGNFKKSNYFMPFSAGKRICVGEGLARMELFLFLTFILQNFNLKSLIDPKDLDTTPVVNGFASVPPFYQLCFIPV
Chain of Cytochrome P450 2D6 (Homo sapiens) (P10635 whole entry, looked up): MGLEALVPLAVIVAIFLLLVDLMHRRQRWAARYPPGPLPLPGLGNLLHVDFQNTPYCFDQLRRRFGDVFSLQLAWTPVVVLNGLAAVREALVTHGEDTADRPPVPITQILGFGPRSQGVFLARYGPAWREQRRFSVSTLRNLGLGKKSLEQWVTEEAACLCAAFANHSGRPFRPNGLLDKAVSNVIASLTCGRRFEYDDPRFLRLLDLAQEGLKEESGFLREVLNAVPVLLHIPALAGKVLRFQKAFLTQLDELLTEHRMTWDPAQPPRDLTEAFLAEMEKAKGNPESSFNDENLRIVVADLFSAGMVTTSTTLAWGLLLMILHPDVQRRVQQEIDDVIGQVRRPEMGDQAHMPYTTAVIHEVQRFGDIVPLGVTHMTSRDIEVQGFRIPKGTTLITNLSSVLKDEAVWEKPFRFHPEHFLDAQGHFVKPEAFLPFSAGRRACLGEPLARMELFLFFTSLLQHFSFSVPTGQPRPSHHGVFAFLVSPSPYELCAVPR

| SMILES | Potency [1] | Potency [2] | Potency [3] | Potency [4] | Potency [5] | Potency [6] | Potency [7] | Potency [8] | Potency [9] | Potency [10] |
| --- | --- | --- | --- | --- | --- | --- | --- | --- | --- | --- |
| O=C(CCl)c1ccccc1 | inactive | inactive | inactive | inactive | 32.1 µM (active) and 31.7 µM (active) | 57.2 µM (active) | 40.5 µM (active) and inactive | inactive | inactive | inactive |
| NCc1cccnc1 | inactive | inactive | inactive | inactive | inactive | 28.3 µM (active) and inactive | inactive | inactive | inactive | inactive |
| Cc1cc(C)cc(C)c1 | inactive | inactive | inactive | inactive | inactive | inactive | inactive | inactive | inactive | inactive |
| CNC(=O)N(C)c1nnc(C(C)(C)C)s1 | inactive | inactive | inactive | inactive | inactive | 39.9 µM (active) and inactive | inactive | 39.9 µM (active) | inactive | inactive |
| Nc1ccc(Cl)cc1N | inactive | inactive | inactive | inactive | 32.6 µM (active) | 20.8 µM (active) and 7.1 µM (active) | 32.6 µM (active) | 11.7 µM (active) and 10.9 µM (active) | inactive | 26.2 µM (active) and 5.64 µM (active) |
| Clc1nc(Cl)nc(Cl)n1 | inactive | inactive | inactive | inactive | inactive | inactive | inactive | inactive | inactive | inactive |
| OCC(O)CO | inactive | inactive | inactive | inactive | inactive | inactive | inactive | inactive | inactive | inactive |
| Oc1c(Cl)c(Cl)c(Cl)c(Cl)c1Cl | inactive | inactive | inactive | inactive | inactive and 796 nM (active) | 34.9 µM (active) and 15.9 µM (active) and inactive |  | 62 µM (active) and 35.5 µM (active) and 79.6 µM (active) | inactive | inactive |
| Cc1ccc(OP(=O)(Oc2ccc(C)cc2)Oc2ccc(C)cc2)cc1 | inactive | inactive | inactive | inactive | inactive | 3.99 µM (active) and 5.03 µM (active) | 7.09 µM (active) and 8.94 µM (active) | 7.09 µM (active) and 7.1 µM (active) |  | 7.09 µM (active) and 10 µM (active) |
| c1ccc(NNc2ccccc2)cc1 | inactive | inactive | inactive | inactive | inactive | inactive | 71.7 µM (active) and inactive | 32 µM (active) and 12.6 µM (active) | inactive | inactive |
| O=C1C=CC(=O)C=C1 | inactive | inactive | inactive | inactive | inactive | inactive | inactive | 40.1 µM (active) | inactive | inactive |
| c1cc(OCC2CO2)ccc1Cc1ccc(OCC2CO2)cc1 (centres undefined) | inactive | inactive | inactive | inactive | 16 µM (active) and 28.3 µM (active) | 8 µM (active) and 7.96 µM (active) | 35.7 µM (active) and 28.3 µM (active) | 71 µM (active) | inactive |  |
| CCCCN(CCCC)N=O | inactive | 34.1 µM (active) and inactive | 12.1 µM (active) and inactive | inactive | inactive | 60.7 µM (active) and inactive | inactive | inactive | inactive | inactive |
| COP(=O)(OC)OC | inactive | inactive | inactive | inactive | inactive | 9.01 µM (active) and inactive | 32 µM (active) and inactive | 35.9 µM (active) and inactive | inactive | 16 µM (active) and inactive |
| C=CCN(CC=C)C(=O)C(Cl)Cl | inactive | inactive | inactive | inactive | inactive | inactive | inactive | inactive | inactive | inactive |
| C[C@]12CCC(=O)C(O)=C1CC[C@@H]1[C@@H]2CC[C@]2(C)C(=O)CC[C@@H]12 | inactive | inactive | inactive | inactive | 31.7 µM (active) | 20 µM (active) |  | inactive | inactive |  |

| SMILES | Potency [1] | Potency [2] | Potency [3] | Potency [4] | Potency [5] | Potency [6] | Potency [7] | Potency [8] | Potency [9] | Potency [10] |
| --- | --- | --- | --- | --- | --- | --- | --- | --- | --- | --- |
| CCOP(=S)(OCC)O/N=C(\C#N)c1ccccc1 | 63.3 µM (active) and 17.4 µM (active) | 56.4 µM (active) | 39.9 µM (active) | 1.78 µM (active) and 1.55 µM (active) | 35.6 µM (active) | 224 nM (active) and 347 nM (active) | 2 µM (active) and 2.19 µM (active) | 1.42 µM (active) and 1.23 µM (active) | inactive |  |
| CCCCCCCCC(=O)NCc1ccc(O)c(OC)c1 | inactive | inactive | inactive | inactive | 31.7 µM (active) and 17.4 µM (active) | 4.9 µM (active) | 2.52 µM (active) and 2.45 µM (active) | 31.7 µM (active) and 27.5 µM (active) | inactive |  |
| C=C(C)C(=O)OCC1CO1 (centres undefined) | inactive | inactive | inactive | inactive | inactive | inactive | inactive | inactive | inactive | inactive |
| CC(C)(OOC(C)(C)c1ccccc1)c1ccccc1 | inactive | inactive | inactive | inactive | 35.1 µM (active) and inactive | 35.1 µM (active) and 6.33 µM (active) | 31.3 µM (active) and 31.7 µM (active) | inactive | inactive | inactive |
| Cc1cccc(N)c1N | inactive | inactive | inactive | inactive | 61.2 µM (active) and 17.8 µM (active) | 38.6 µM (active) and 35.6 µM (active) | 34.4 µM (active) and 35.6 µM (active) | 7.7 µM (active) and 14.2 µM (active) | inactive | 3.86 µM (active) and 11.2 µM (active) |
| CCN(N=O)C(N)=O | inactive | inactive | inactive | inactive | inactive | 69.7 µM (active) and inactive | inactive | inactive | inactive | inactive |
| CC(C)C(=O)OCC(C)(C)C(OC(=O)C(C)C)C(C)C (centres undefined) | inactive | inactive | inactive | inactive | 32 µM (active) and inactive | inactive | inactive | inactive | inactive | inactive |
| Cc1ccc(N)c(N)c1 | inactive | inactive | inactive | inactive | 3.57 µM (active) and 17.8 µM (active) | 17.9 µM (active) and 31.7 µM (active) | 35.7 µM (active) and 20 µM (active) | 5.66 µM (active) and 20 µM (active) | inactive | 31.8 µM (active) and 31.7 µM (active) |
| O=[N+]([O-])c1cccc2ccccc12 | inactive | inactive | inactive | inactive | inactive | inactive | inactive | 3.17 µM (active) and 3.99 µM (active) | inactive | inactive |
| CCc1cccc(CC)c1N(COC)C(=O)CCl | inactive | inactive | inactive | inactive | inactive | 9.71 µM (active) and 71 µM (active) | 30.7 µM (active) and 39.9 µM (active) | inactive | inactive |  |
| C=C(C)[C@H]1Cc2c(ccc3c2O[C@@H]2COc4cc(OC)c(OC)cc4[C@@H]2C3=O)O1 | inactive | inactive | inactive | inactive | inactive and 38.9 µM (active) |  | 5.09 µM (active) and 6.33 µM (active) and 9.77 µM (active) | inactive | inactive |  |
| c1ccc(N=Nc2ccccc2)cc1 | inactive | inactive | inactive | inactive | 14.4 µM (active) and inactive | inactive | inactive | 25.7 µM (active) and 10 µM (active) | inactive | inactive |
| CC1(C)C(C=C(Cl)Cl)C1C(=O)OC(C#N)c1cccc(Oc2ccccc2)c1 (centres undefined) | inactive | inactive | inactive | inactive | inactive | 17.8 µM (active) and 24.5 µM (active) | 5.64 µM (active) and 12.3 µM (active) | inactive | inactive | inactive |
| Oc1ccc(-c2ccccc2)cc1 | inactive | inactive | inactive | inactive | 31.3 µM (active) | 35.1 µM (active) and 35.6 µM (active) | 39.4 µM (active) | 11.1 µM (active) and 11.2 µM (active) | inactive | inactive |
| CNC(=O)Oc1cccc2c1OC(C)(C)O2 | 1.04 µM (active) and 399 nM (active) | 1.65 µM (active) and 356 nM (active) | 826 nM (active) and 224 nM (active) | 10.4 µM (active) and 5.03 µM (active) | inactive | 36.9 µM (active) and 71 µM (active) |  | 35.6 µM (active) | inactive | inactive |
